Assay results taken from PubChem BioAssay (Tox21).
Records with an inconclusive call do not appear. Calls of active or inactive are those of the source. Unless noted, the call rests on the fitted dose curve.

Legend:
[1] = Nuclear factor erythroid 2-related factor 2/antioxidant responsive element (Nrf2/ARE) small molecule agonists: qHTS cell viability counter screen in human keratinocytes (AID 1919968; active means well fitted curve in the direction sought with a large enough effect in the repeat runs; an effect the other way counts as inactive or inconclusive; further: nearly all actives have a fitted effect of over 55% in size; further: potency means the concentration at half of the fitted maximal effect)
Outline: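 KeratinoSens cells (HaCaT keratinocytes stably carrying an ARE-luciferase reporter) were seeded at 1,500 cells/well and rested 5 h at 37 C/5% CO2. They were then exposed to compounds in DMSO for 23 h. Viability was read by CellTiter-Fluor fluorescence after 1 h.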

[2] = Nuclear factor erythroid 2-related factor 2/antioxidant responsive element (Nrf2/ARE) small molecule agonists: luciferase reporter gene qHTS assay in human keratinocytes (AID 1919969); further: nearly all actives have a fitted effect of over 35% in size
[3] = target: Gonadotropin-releasing hormone receptor (Homo sapiens) (UniProt P30968); assay: Human gonadotropin-releasing hormone receptor (GnRHR) small molecule agonists, calcium flux assay in GnRHR-HEK293 cells (AID 1920063); further: nearly all actives have a fitted effect of over 35% in size
Chain of Gonadotropin-releasing hormone receptor (Homo sapiens) (P30968 whole entry, looked up): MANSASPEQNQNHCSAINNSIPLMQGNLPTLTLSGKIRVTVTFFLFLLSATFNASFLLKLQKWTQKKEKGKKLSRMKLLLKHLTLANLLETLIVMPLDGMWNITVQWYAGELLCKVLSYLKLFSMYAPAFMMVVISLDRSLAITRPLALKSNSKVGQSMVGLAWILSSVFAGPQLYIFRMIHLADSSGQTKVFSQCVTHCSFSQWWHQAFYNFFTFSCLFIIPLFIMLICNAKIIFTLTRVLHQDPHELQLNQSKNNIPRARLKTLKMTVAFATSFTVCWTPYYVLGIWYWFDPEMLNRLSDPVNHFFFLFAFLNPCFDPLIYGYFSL
Outline: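 HEK293 cells stably expressing human GnRHR were plated 18 h at 37 °C, loaded with calcium dye 1 h at 37 °C, then given compound in agonist mode; fluorescence (Ex/Em 480/540) read kinetically for 3 min at 1 s intervals.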

[4] = target: KiSS-1 receptor (Homo sapiens) (UniProt Q969F8); assay: Human kisspeptin (KISS1R) small molecule agonists, calcium flux assay in KISS1R-HEK293 cells (AID 1920064; active means well fitted curve in the direction sought with a large enough effect in the repeat runs; an effect the other way counts as inactive or inconclusive)
Chain of KiSS-1 receptor (Homo sapiens) (Q969F8 whole entry, looked up): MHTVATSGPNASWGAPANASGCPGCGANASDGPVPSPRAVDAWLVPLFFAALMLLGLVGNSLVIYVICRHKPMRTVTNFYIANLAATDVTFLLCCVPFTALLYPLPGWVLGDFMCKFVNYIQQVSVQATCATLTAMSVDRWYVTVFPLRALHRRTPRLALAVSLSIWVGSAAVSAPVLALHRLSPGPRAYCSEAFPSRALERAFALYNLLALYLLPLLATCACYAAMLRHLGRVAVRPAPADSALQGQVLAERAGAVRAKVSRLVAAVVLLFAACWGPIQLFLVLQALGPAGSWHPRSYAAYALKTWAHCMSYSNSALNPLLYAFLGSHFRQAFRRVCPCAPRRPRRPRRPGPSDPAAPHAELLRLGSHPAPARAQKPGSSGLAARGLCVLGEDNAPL
Outline: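 HEK293 cells stably expressing human KISS1R were plated 18 h at 37 °C, loaded with calcium dye for 1 h at 37 °C, then given compound by pin tool. Fluorescence (Ex/Em 480/540) was read kinetically for 3 min.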

[5] = G protein-coupled receptor (GPCR) small molecule agonists, calcium flux assay: HEK293 wild type cell line counter screen (AID 1920065)
Outline: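 Cells were plated and cultured 18 h at 37 C/5% CO2, then loaded with calcium dye for 1 h at 37 C. Compounds in DMSO were pin-transferred in agonist mode, and fluorescence (Ex/Em 480/540) was read kinetically for 3 min at 1 s intervals.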

[6] = p53 small molecule agonists, cell-based qHTS assay with human liver microsomes (AID 1963577)
Outline: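 Fluorescence of the beta-lactamase reporter in p53RE-bla cells, detected with LiveBLAzer substrate (2 h, room temperature, dark), served as the read-out after 16 h compound exposure at 37 C with human liver microsomes and NADPH, each 0.5 mg/mL final.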

[7] = p53 small molecule agonists, cell-based qHTS assay with rat liver microsomes (AID 1963578)
Outline: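 Cells carrying a p53 response element–beta-lactamase reporter were plated and rested 5 h, then dosed with compound in DMSO plus rat liver microsomes and NADPH, each at 0.5 mg/mL final. After 16 h at 37 C, LiveBLAzer substrate was added for 2 h.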

[8] = p53 small molecule agonists, cell-based qHTS assay with human liver microsomes: qHTS cell viability counter screen (AID 1963579); further: nearly all actives have a fitted effect of over 45% in size
Outline: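 Cytotoxicity counter screen: p53RE-bla, 4,000 cells/well; 5 h settle, 37 C/5% CO2; cpd + HLM 0.5 mg/mL + NADPH 0.5 mg/mL (final); 16 h, 37 C; CellTiter-Glo, 30 min RT, luminescence.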

[9] = p53 small molecule agonists, cell-based qHTS assay with rat liver microsomes: qHTS cell viability counter screen (AID 1963580); further: nearly all actives have a fitted effect of over 45% in size
Outline: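 Viability is assessed in parallel with the p53 reporter read: HCT-116 p53RE-bla cells receive compounds plus rat microsomes and NADPH (0.5 mg/mL final apiece), incubate 16 h at 37 C, and then CellTiter-Glo luminescence is recorded.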

[10] = p53 small molecule agonists, cell-based qHTS assay: qHTS cell viability counter screen (AID 1963581); further: nearly all actives have a fitted effect of over 45% in size
Outline: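 p53RE-bla HCT-116 cells were exposed to compounds for 16 h at 37 C; after the beta-lactamase FRET read in the same wells, CellTiter-Glo was added and luminescence (intracellular ATP) read after 30 min at room temperature.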

[11] = p53 small molecule agonists, cell-based qHTS assay (AID 1963582; active means well fitted activation curve with a large enough effect in the signal ratio in the repeat runs, not every such curve was filed as active; the % refers to the signal ratio)
Outline: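 p53RE-bla beta-lactamase reporter cells rested 5 h at 37 C/5% CO2, then received compounds in DMSO by pin transfer and were incubated 16 h at 37 C. LiveBLAzer B/G FRET substrate was loaded for 2 h at room temperature before fluorescence reading.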

[12] = target: 5-hydroxytryptamine receptor 2A (Homo sapiens) (UniProt P28223); assay: 5-hydroxytryptamine receptor 2A (HTR2A) small molecule antagonists, cell-based qHTS assay (AID 1963586); further: nearly all actives have a fitted effect of over 45% in size
Chain of 5-hydroxytryptamine receptor 2A (Homo sapiens) (P28223 whole entry, looked up): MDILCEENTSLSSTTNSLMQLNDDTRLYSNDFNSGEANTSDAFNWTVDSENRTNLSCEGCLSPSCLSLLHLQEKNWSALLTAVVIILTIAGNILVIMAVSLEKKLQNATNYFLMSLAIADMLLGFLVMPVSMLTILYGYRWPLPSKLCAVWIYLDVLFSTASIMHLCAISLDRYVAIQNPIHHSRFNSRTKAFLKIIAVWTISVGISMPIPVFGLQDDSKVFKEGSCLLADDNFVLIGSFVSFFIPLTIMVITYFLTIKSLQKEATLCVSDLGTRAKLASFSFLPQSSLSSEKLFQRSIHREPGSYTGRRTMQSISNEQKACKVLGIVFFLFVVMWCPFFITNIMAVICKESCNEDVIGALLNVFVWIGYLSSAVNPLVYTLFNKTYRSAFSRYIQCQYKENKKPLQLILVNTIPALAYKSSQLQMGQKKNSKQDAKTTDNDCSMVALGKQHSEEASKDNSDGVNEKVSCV
Outline: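 Antagonist-mode intracellular calcium assay: DOI (4 nM) added after 5 min compound pre-incubation at room temperature to dye-loaded HTR2A-CHO cells. Fluorescence followed for 3 min, sampled every second.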

[13] = target: 5-hydroxytryptamine receptor 2A (Homo sapiens) (UniProt P28223); assay: 5-hydroxytryptamine receptor 2A (HTR2A) small molecule agonists, cell-based qHTS assay (AID 1963587); further: nearly all actives have a fitted effect of over 30% in size
Outline: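 CHO cells stably expressing human HTR2A, plated 18 h, loaded with calcium dye 1 h at 37 C. Agonist mode: compounds added and intracellular calcium fluorescence recorded kinetically for 2 min at 1 sec intervals.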

[14] = target: Muscarinic acetylcholine receptor M1 (Homo sapiens) (UniProt P11229); assay: Cholinergic receptor muscarinic 1 (CHRM1) small molecule antagonists, cell-based qHTS assay (AID 1963588); further: nearly all actives have a fitted effect of over 40% in size
Chain of Muscarinic acetylcholine receptor M1 (Homo sapiens) (P11229 whole entry, looked up): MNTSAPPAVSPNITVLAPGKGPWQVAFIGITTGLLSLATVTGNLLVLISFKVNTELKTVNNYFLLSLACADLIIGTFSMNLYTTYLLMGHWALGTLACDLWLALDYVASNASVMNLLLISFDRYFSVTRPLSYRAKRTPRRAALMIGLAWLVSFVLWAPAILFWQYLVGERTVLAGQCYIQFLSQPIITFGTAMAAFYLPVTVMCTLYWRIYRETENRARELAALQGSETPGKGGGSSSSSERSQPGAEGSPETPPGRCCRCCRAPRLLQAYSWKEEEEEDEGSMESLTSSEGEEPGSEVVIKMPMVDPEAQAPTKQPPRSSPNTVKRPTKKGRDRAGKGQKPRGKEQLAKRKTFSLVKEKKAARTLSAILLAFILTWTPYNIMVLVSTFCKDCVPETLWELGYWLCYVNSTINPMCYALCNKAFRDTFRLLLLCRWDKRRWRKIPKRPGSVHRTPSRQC
Outline: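 CHRM1-CHO calcium-flux assay, antagonist mode. Cells were seeded 18 h, dye-loaded 1 h at 37 C and given compound for 5 min at RT, then acetylcholine was added at 50nM. FDSS fluorescence was read 3 min; 15 concentrations, three runs.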

[15] = target: Muscarinic acetylcholine receptor M1 (Homo sapiens) (UniProt P11229); assay: Cholinergic receptor muscarinic 1 (CHRM1) small molecule agonists, cell-based qHTS assay (AID 1963589); further: nearly all actives have a fitted effect of over 35% in size
Outline: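 CHO cells stably expressing human CHRM1, seeded 18 h at 37 C/5% CO2, dye-loaded 1 h at 37 C, then given compound in agonist mode; intracellular calcium fluorescence read kinetically at 1 s intervals. Fifteen concentrations, three independent runs.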

[16] = cAMP Responsive Elements (CRE) small molecule agonists, cell-based qHTS assay (AID 1963590)
Outline: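 CRE-bla HEK 293T cells in DMEM with 10% dialyzed FBS, NEAA, pyruvate and 25 mM HEPES were plated 18 h at 37 C/5% CO2, then exposed to compounds in DMSO for 3 h before LiveBLAzer B/G FRET substrate addition.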

[17] = cAMP Responsive Elements (CRE) small molecule antagonists, cell-based qHTS assay (AID 1963591; active means well fitted inhibition curve with a large enough effect in the signal ratio in the repeat runs, not every such curve was filed as active; the % refers to the signal ratio)
Outline: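 CRE-bla HEK293T cells were plated 18 h at 37 °C/5% CO2, pinned with compound in DMSO, then stimulated with NKH477 at 0.25 uM final for 3 h. LiveBLAzer B/G FRET substrate was added and plates incubated 2 h at room temperature.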

[18] = target: D(2) dopamine receptor (Homo sapiens) (UniProt P14416); assay: Dopamine D2 receptor (DRD2) small molecule agonists, cell-based qHTS assay (AID 1963594); further: nearly all actives have a fitted effect of over 35% in size
Chain of D(2) dopamine receptor (Homo sapiens) (P14416 whole entry, looked up): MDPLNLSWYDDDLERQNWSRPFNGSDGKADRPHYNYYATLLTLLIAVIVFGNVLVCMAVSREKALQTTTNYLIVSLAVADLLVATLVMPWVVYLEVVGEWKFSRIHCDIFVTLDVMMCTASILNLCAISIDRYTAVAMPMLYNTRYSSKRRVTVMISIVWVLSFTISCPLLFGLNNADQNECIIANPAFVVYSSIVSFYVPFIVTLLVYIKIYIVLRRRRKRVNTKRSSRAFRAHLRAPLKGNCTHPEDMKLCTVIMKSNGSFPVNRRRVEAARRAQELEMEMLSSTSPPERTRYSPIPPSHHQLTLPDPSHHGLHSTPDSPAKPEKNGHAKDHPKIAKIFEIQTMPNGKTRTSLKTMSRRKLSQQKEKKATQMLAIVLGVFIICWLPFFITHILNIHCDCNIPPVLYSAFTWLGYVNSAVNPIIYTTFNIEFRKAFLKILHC
Outline: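 HEK293 cells stably expressing human DRD2, pre-treated with PDE inhibitor Ro20-1724 (0.1 mM final) and compound 10 min at room temperature, then stimulated with NKH477 (200nM […]) for 30 min. cAMP read by HTRF (665/620 nm).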

[19] = target: D(2) dopamine receptor (Homo sapiens) (UniProt P14416); assay: Dopamine D2 receptor (DRD2) small molecule antagonists, cell-based qHTS assay (AID 1963595; active means well fitted inhibition curve with a large enough effect in the signal ratio in the repeat runs, with a control signal flat; the % refers to the signal ratio)
Outline: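 Antagonism was scored as restored cAMP in HEK293-DRD2 cells. These cells were stimulated with 200 nM NKH477 and 12 nM quinpirole for 30 min at room temperature, in the presence of 0.1 mM Ro20-1724.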

[20] = target: Beta-2 adrenergic receptor (Homo sapiens) (UniProt P07550); assay: Adrenergic beta2 receptor (ADRB2) small molecule antagonists, cell-based qHTS assay (AID 1963592); further: series mostly up to about 92 µM; nearly all actives have a fitted effect of over 50% in size
Chain of Beta-2 adrenergic receptor (Homo sapiens) (P07550 whole entry, looked up): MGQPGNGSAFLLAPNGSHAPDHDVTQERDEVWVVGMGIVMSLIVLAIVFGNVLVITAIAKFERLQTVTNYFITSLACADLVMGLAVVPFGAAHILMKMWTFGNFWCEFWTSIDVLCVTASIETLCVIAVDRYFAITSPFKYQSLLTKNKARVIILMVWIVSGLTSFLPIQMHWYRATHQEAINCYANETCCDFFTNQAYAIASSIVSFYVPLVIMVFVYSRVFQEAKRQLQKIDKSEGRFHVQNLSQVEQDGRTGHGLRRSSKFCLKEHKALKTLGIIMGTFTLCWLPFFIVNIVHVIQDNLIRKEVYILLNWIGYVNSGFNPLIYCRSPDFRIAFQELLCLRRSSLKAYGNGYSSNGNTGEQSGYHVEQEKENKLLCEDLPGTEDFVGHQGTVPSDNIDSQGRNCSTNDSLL
Outline: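 Cells (CHO, stable ADRB2 overexpression) incubated 18-20hr at 37C; compounds added from DMSO; agonist mix (1nM isoproterenol, 100uM IBMX, 25uM Ro-20-1724) added; 0.5hr RT; d2-cAMP and anti-cAMP-cryptate added; 1hr RT; 665/615 nm read.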

Measured: Potency

CN(C)C(=O)Nc1ccc(Oc2ccc(Cl)cc2)cc1
not listed: [20]
inactive: all other assays above

CCCCCCOC(=O)C(C)C
not listed: [17]
inactive: all other assays above

SC1CCCCC1
not listed: [19] | [20]
inactive: all other assays above

O=S1OCCO1
not listed: [20]
inactive: all other assays above

CC(=O)Nc1cc(S(=O)(=O)O)cc2cc(S(=O)(=O)O)c(N=Nc3ccccc3)c(O)c12
active: [1] 27.3 µM
not listed: [19] | [20]
inactive: all other assays above

OC1OCCOC1O (centres undefined)
not listed: [20]
inactive: all other assays above

CCOC(=O)CCC(=O)OCC
not listed: [17] | [19]
inactive: all other assays above

Cn1c(=O)c2c(ncn2CC(=O)O)n(C)c1=O
not listed: [20]
inactive: all other assays above
